Molecules are shown by their SMILES. Several values for one entry are separate records, joined by “and”; a condition that tells them apart may be missing. Identical values can stand only once.

Chain of Solute carrier family 2, facilitated glucose transporter member 1 (Homo sapiens) (P11166 whole entry): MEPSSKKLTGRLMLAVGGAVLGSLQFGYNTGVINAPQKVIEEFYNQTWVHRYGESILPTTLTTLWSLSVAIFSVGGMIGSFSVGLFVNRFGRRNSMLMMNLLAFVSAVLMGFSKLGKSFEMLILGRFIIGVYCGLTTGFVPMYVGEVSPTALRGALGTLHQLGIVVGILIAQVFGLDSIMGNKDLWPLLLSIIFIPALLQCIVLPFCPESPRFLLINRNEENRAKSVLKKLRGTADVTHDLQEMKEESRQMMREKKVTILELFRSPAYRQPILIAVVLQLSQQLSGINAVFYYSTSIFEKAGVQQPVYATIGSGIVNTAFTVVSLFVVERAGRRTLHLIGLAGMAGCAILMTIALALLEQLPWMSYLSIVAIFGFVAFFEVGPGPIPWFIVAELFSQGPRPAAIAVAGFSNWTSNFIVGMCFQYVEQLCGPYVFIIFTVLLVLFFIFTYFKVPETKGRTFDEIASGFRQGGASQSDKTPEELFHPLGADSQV

One test concerns the target Solute carrier family 2, facilitated glucose transporter member 1 (Homo sapiens) (UniProt P11166). The experiment in a line: ST_JUDE_LEISH: Cytotoxicity at 2uM final concentration against transgenic Leishmania Mexicana promastigotes LmGLUT1 that are glucose transport deficient and complemented with the human glucose transporter GLUT1. Activity is measured by DNA content using SYBR green in vitro. The test is classed as functional.
As for `C1=C(c2c[nH]c3ccccc23)CCN(Cc2ccccc2)C1`, the inhibition (in general, the drop in the measured response relative to a control, in per cent) worked out at 1.51%.

With `O=C(/C=C/c1ccc(Cl)c(Cl)c1)Nc1cccc(CN2CCC(c3c[nH]c4ccccc34)CC2)c1`, the inhibition turned out to be 8.01%.

In the case of `CC(=O)N(Cc1cccc(-c2cccc(CNCc3ccc4c(c3)OCO4)c2)c1)C1CCN(Cc2ccccc2)CC1`, the inhibition is 6.88%.

Take `Cc1c(C)c2c(c(C)c1O)CC[C@](C)(C(=O)NC1CCC(CN3CCC(c4c[nH]c5ccccc45)CC3)CC1)O2` (stereo partly drawn): the inhibition is -0.89% and 2.73%.

Turning to `CCCCC1(NC(=O)[C@H](CC(C)C)Nc2ccc(C#N)c3ccccc23)CCCCC1`, the inhibition was determined as 1.12%.

For the compound `COc1ccc(CN(C2CC2)C(C)C(=O)c2[nH]c(C)c(C(C)=O)c2C)cc1` (stereo not drawn), the inhibition was -1.09%.

`C=C[C@H]1CN2CC[C@H]1C[C@H]2[C@H](OS(=O)(=O)O)c1ccnc2ccccc12`: the inhibition was 9.31%.

As for `CCCCC/C=C/C(=O)NC1CCC(CN2CCC(c3c[nH]c4ccccc34)CC2)CC1` (stereo not drawn), the inhibition came to 2.84%.

As for `COC(=O)c1ccc(CC(C)NCC(O)c2cccc(Br)c2)cc1` (stereo not drawn), the inhibition is -0.96%.

Turning to `C#CCOc1ccc(CC(C)NCC(O)c2cccc(C(F)(F)F)c2)cc1` (stereo not drawn), the inhibition was determined as 0.24%.

With `COCCNCc1ccc(-c2ccc(CN(C(=O)NC3CCCCC3)C3CCN(Cc4ccccc4)CC3)cc2)cc1`, the inhibition worked out at 2.65%.

In the case of `CN(C)c1cccc(CCNCCc2c[nH]c3ccc(Cl)cc23)c1`, the inhibition is -1.51%.

As for `Cc1ccc(C(=O)Nc2ccnc(N(C)C3CCN(Cc4cccc(O)c4)CC3)c2)cn1`, the inhibition stood at 3.48%.

For `O=C(Nc1ccc(Cl)c(Cl)c1)N1CCC(CN2CCC(c3c[nH]c4ccccc34)CC2)CC1`, the inhibition came out at 6.13%.

Regarding `CC(Cc1ccc(S(=O)(=O)N(C(C)C)C(C)C)cc1)NCC(O)c1cccc(C(F)(F)F)c1` (stereo not drawn), the inhibition is -0.77%.

In the case of `COc1cc(C=CC(=O)N2CCC(CN3CCC(c4c[nH]c5ccccc45)CC3)CC2)ccc1O`, the inhibition was 8.46%.

Take `CC[C@H]1CN2CC[C@H]1C[C@H]2[C@@H](O)c1cc(OCCCN(C)C)nc2ccc(OC)cc12`: the inhibition is -1.68%.

For `CC(=O)N(Cc1ccccc1-c1cccc(CNCCc2ccccc2)c1)C1CCN(Cc2ccccc2)CC1`, the inhibition was 8.96%.

Consider `C=CC12CCN(CC1)C(C(O)c1ccnc3ccc(OC)cc13)C2` (stereo not drawn), for which the inhibition worked out at 0.26%.

Take `O=C(/C=C/c1ccc(Cl)c(Cl)c1)NCCC1CCC(N2CCC(c3c[nH]c4ccc(O)cc34)CC2)CC1` (stereo not drawn): the inhibition was 0.48%.

In the case of `O=C(/C=C/c1ccc(Cl)c(Cl)c1)N1CCC(CN2CCC(c3c(-c4ccc(F)cc4)[nH]c4ccccc34)CC2)CC1`, the inhibition was 0.15%.

Take `CCCc1cc(O)c2c3c(c(=O)oc2c1)CN(C)CC3`: the inhibition was found to be 0.29%.

For `O=C(C=Cc1ccccc1Br)NC1CCC(CN2CCC(c3c[nH]c4ccccc34)CC2)CC1` (stereo not drawn), the inhibition is 9.4% and 3.03%.

As for `O=C(/C=C/c1ccc(Cl)c(Cl)c1)NC1CCC(CN2CCC(c3c[nH]c4cc(C(F)(F)F)ccc34)CC2)CC1` (stereo not drawn), the inhibition is 6.9% and 1.89%.

For the compound `COCCSc1ccc(CC(C)NCC(O)c2cccc(Cl)c2)cc1` (stereo not drawn), the inhibition worked out at 0.56%.

On to `O=C(C=Cc1ccccc1O)N1CCC(CN2CCC(c3c[nH]c4ccccc34)CC2)CC1`, for which the inhibition stood at 2.59%.

`Cc1[nH]c2cc(F)ccc2c1C1=CCN(CCCCC2(C)C(=O)Nc3c(F)cccc32)CC1` (stereo not drawn): the inhibition turned out to be 3.71%.

As to `CCCCNC(c1ccc(Cl)cc1)C(O)c1ccc(Cl)cc1` (stereo not drawn), the inhibition amounted to 8.3%.

For `COc1ccc(C=CC(=O)NC2CCC(CN3CCC(c4c[nH]c5ccccc45)CC3)CC2)cc1` (stereo not drawn), the inhibition was 3.28% and -0.32%.

For the compound `CC[C@@]1(O)C(=O)OCc2c1cc1n(c2=O)Cc2c-1nc1cc3c(cc1c2CN1CCOCC1)OCO3`, the inhibition was 51.3%.

For `O=C(CCc1ccc(Cl)cc1Cl)NC1CCC(CN2CCC(c3c[nH]c4ccccc34)CC2)CC1` (stereo not drawn), the inhibition was 1.11% and 15.9%.

Regarding `COC(=O)c1ccc(CC(C)NCC(O)c2cc(Cl)c(N)c(Cl)c2)cc1` (stereo not drawn), the inhibition was found to be 1.96%.

Turning to `Cc1c(C(=O)NC2CCC(CN3CCC(c4c[nH]c5ccccc45)CC3)CC2)cnn1-c1c(Cl)cc(Cl)cc1Cl` (stereo not drawn), the inhibition was determined as 1.64%.

On to `CCOc1ccc(CN(CCc2ccc3c(c2)OCO3)Cc2cc(OC)ccc2O)cc1`, for which the inhibition worked out at 4.49%.

As to `O=C(NC1CCC(CN2CCC(c3c[nH]c4ccccc34)CC2)CC1)C1(O)c2ccccc2-c2ccccc21` (stereo not drawn), the inhibition was determined as 1.4%.

Take `Cn1nc(-c2ccc(S(=O)(=O)N3CCC(CN4CCC(c5c[nH]c6ccccc56)CC4)CC3)s2)cc1C(F)(F)F`: the inhibition was determined as 0.1%.

For `CC[C@H]1CN2CC[C@@H]1C[C@H]2[C@H](O)c1cc(N2CCC(O)(c3ccc(Cl)cc3)CC2)nc2ccc(OC)cc12`, the inhibition is 6.73%.

With `COC(=O)c1ccc(CC(C)NCC(O)c2cccc(C(F)(F)F)c2)cc1C` (stereo not drawn), the inhibition is 0.54%.

Turning to `CCCc1c(C(=O)NC2CCC(CN3CCC(c4c[nH]c5ccccc45)CC3)CC2)cnn1-c1c(Cl)cc(Cl)cc1Cl` (stereo not drawn), the inhibition amounted to 4.74%.

In another test the target is Hexose transporter 1 (Plasmodium falciparum) (UniProt O97467). In words: ST_JUDE_LEISH: Cytotoxicity at 2uM final concentration against transgenic Leishmania Mexicana promastigotes LmPfHT that are glucose transport deficient and complemented with the Plasmodium falciparum hexose transporter. Activity is measured by DNA content using SYBR green in vitro. The test is classed as functional.
In the case of `C1=C(c2c[nH]c3ccccc23)CCN(Cc2ccccc2)C1`, the inhibition is 0.32%.

Consider `O=C(/C=C/c1ccc(Cl)c(Cl)c1)Nc1cccc(CN2CCC(c3c[nH]c4ccccc34)CC2)c1`, for which the inhibition came out at 6.99%.

Consider `CC(=O)N(Cc1cccc(-c2cccc(CNCc3ccc4c(c3)OCO4)c2)c1)C1CCN(Cc2ccccc2)CC1`, for which the inhibition worked out at 7.09%.

For the compound `Cc1c(C)c2c(c(C)c1O)CC[C@](C)(C(=O)NC1CCC(CN3CCC(c4c[nH]c5ccccc45)CC3)CC1)O2` (stereo partly drawn), the inhibition was 2.05% and 2.37%.

For the compound `CCCCC1(NC(=O)[C@H](CC(C)C)Nc2ccc(C#N)c3ccccc23)CCCCC1`, the inhibition was determined as 4.9%.

Regarding `COc1ccc(CN(C2CC2)C(C)C(=O)c2[nH]c(C)c(C(C)=O)c2C)cc1` (stereo not drawn), the inhibition is 1.96%.

`C=C[C@H]1CN2CC[C@H]1C[C@H]2[C@H](OS(=O)(=O)O)c1ccnc2ccccc12`: the inhibition amounted to 8.07%.

For the compound `CCCCC/C=C/C(=O)NC1CCC(CN2CCC(c3c[nH]c4ccccc34)CC2)CC1` (stereo not drawn), the inhibition worked out at 2.43%.

In the case of `COC(=O)c1ccc(CC(C)NCC(O)c2cccc(Br)c2)cc1` (stereo not drawn), the inhibition is -1.92%.

As to `C#CCOc1ccc(CC(C)NCC(O)c2cccc(C(F)(F)F)c2)cc1` (stereo not drawn), the inhibition is 0.36%.

`COCCNCc1ccc(-c2ccc(CN(C(=O)NC3CCCCC3)C3CCN(Cc4ccccc4)CC3)cc2)cc1`: the inhibition came out at 2%.

With `CN(C)c1cccc(CCNCCc2c[nH]c3ccc(Cl)cc23)c1`, the inhibition is 4.45%.

As for `Cc1ccc(C(=O)Nc2ccnc(N(C)C3CCN(Cc4cccc(O)c4)CC3)c2)cn1`, the inhibition stood at 1.94%.

Regarding `O=C(Nc1ccc(Cl)c(Cl)c1)N1CCC(CN2CCC(c3c[nH]c4ccccc34)CC2)CC1`, the inhibition worked out at 5.01%.

Take `CC(Cc1ccc(S(=O)(=O)N(C(C)C)C(C)C)cc1)NCC(O)c1cccc(C(F)(F)F)c1` (stereo not drawn): the inhibition came to 2.53%.

Turning to `COc1cc(C=CC(=O)N2CCC(CN3CCC(c4c[nH]c5ccccc45)CC3)CC2)ccc1O`, the inhibition was determined as 6.19%.

For the compound `CC[C@H]1CN2CC[C@H]1C[C@H]2[C@@H](O)c1cc(OCCCN(C)C)nc2ccc(OC)cc12`, the inhibition is -1.68%.

On to `CC(=O)N(Cc1ccccc1-c1cccc(CNCCc2ccccc2)c1)C1CCN(Cc2ccccc2)CC1`, for which the inhibition is 7.85%.

Take `C=CC12CCN(CC1)C(C(O)c1ccnc3ccc(OC)cc13)C2` (stereo not drawn): the inhibition amounted to 0.03%.

In the case of `O=C(/C=C/c1ccc(Cl)c(Cl)c1)NCCC1CCC(N2CCC(c3c[nH]c4ccc(O)cc34)CC2)CC1` (stereo not drawn), the inhibition amounted to 3.87%.

Take `O=C(/C=C/c1ccc(Cl)c(Cl)c1)N1CCC(CN2CCC(c3c(-c4ccc(F)cc4)[nH]c4ccccc34)CC2)CC1`: the inhibition was -1.9%.

`CCCc1cc(O)c2c3c(c(=O)oc2c1)CN(C)CC3`: the inhibition is 0.97%.

Turning to `O=C(C=Cc1ccccc1Br)NC1CCC(CN2CCC(c3c[nH]c4ccccc34)CC2)CC1` (stereo not drawn), the inhibition is 3.62% and 2.4%.

In the case of `O=C(/C=C/c1ccc(Cl)c(Cl)c1)NC1CCC(CN2CCC(c3c[nH]c4cc(C(F)(F)F)ccc34)CC2)CC1` (stereo not drawn), the inhibition is 4.9% and -0.14%.

As for `COCCSc1ccc(CC(C)NCC(O)c2cccc(Cl)c2)cc1` (stereo not drawn), the inhibition came out at 0.25%.

For the compound `O=C(C=Cc1ccccc1O)N1CCC(CN2CCC(c3c[nH]c4ccccc34)CC2)CC1`, the inhibition came out at 2.2%.

Turning to `Cc1[nH]c2cc(F)ccc2c1C1=CCN(CCCCC2(C)C(=O)Nc3c(F)cccc32)CC1` (stereo not drawn), the inhibition was 5.17%.

For `CCCCNC(c1ccc(Cl)cc1)C(O)c1ccc(Cl)cc1` (stereo not drawn), the inhibition turned out to be 8.45%.

With `COc1ccc(C=CC(=O)NC2CCC(CN3CCC(c4c[nH]c5ccccc45)CC3)CC2)cc1` (stereo not drawn), the inhibition was 1.24% and -0.89%.

`CC[C@@]1(O)C(=O)OCc2c1cc1n(c2=O)Cc2c-1nc1cc3c(cc1c2CN1CCOCC1)OCO3`: the inhibition was 76.7%.

Regarding `O=C(CCc1ccc(Cl)cc1Cl)NC1CCC(CN2CCC(c3c[nH]c4ccccc34)CC2)CC1` (stereo not drawn), the inhibition is -0.14% and 8.88%.

`COC(=O)c1ccc(CC(C)NCC(O)c2cc(Cl)c(N)c(Cl)c2)cc1` (stereo not drawn): the inhibition amounted to 2.46%.

With `Cc1c(C(=O)NC2CCC(CN3CCC(c4c[nH]c5ccccc45)CC3)CC2)cnn1-c1c(Cl)cc(Cl)cc1Cl` (stereo not drawn), the inhibition amounted to 1.93%.

With `CCOc1ccc(CN(CCc2ccc3c(c2)OCO3)Cc2cc(OC)ccc2O)cc1`, the inhibition was 4.01%.

Take `O=C(NC1CCC(CN2CCC(c3c[nH]c4ccccc34)CC2)CC1)C1(O)c2ccccc2-c2ccccc21` (stereo not drawn): the inhibition was determined as 2.05%.

As to `Cn1nc(-c2ccc(S(=O)(=O)N3CCC(CN4CCC(c5c[nH]c6ccccc56)CC4)CC3)s2)cc1C(F)(F)F`, the inhibition turned out to be 2.15%.

Consider `CC[C@H]1CN2CC[C@@H]1C[C@H]2[C@H](O)c1cc(N2CCC(O)(c3ccc(Cl)cc3)CC2)nc2ccc(OC)cc12`, for which the inhibition amounted to 1.34%.

As to `COC(=O)c1ccc(CC(C)NCC(O)c2cccc(C(F)(F)F)c2)cc1C` (stereo not drawn), the inhibition was determined as 1.8%.

Regarding `CCCc1c(C(=O)NC2CCC(CN3CCC(c4c[nH]c5ccccc45)CC3)CC2)cnn1-c1c(Cl)cc(Cl)cc1Cl` (stereo not drawn), the inhibition stood at 3.29%.

The values above are taken from ChEMBL document CHEMBL3433997, “St. Jude Leishmania screening dataset” (2016).
